hgDAF12 agonist = H. glycines DAF-12 receptor agonists, primary screen, cell-based, luminescence, HEK293, GAL4 fusion, UAS-luciferase. HEK293 GAL4-hgDAF12 UAS-luciferase reporter, agonist luminescence; normalized to butyrate control. activation, % at 6.8 µM. 370,000 tested, 1.8% active. AID 687014, 2013;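 active = activation above a cutoff set at the mean of all screened compounds plus 3 SD, cut at about 10% in these data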
DAX1 inh-1 = DAX1 (NR0B1) inhibitors on StAR promoter, primary screen, cell-based, luminescence, SF-1 (NR5A1), full-length DAX-1; HEK293T StAR-luciferase reporter, SF-1/DAX-1 repression relief; inhibition, % at 6.8 µM; 370,000 tested, 1.1% active; AID 652010, 2013;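 active = inhibition above the mean over all tested compounds plus 3 SD, cut at about 3.6% in these data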;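 also: higher inhibition means more luminescence from relief of DAX-1 repression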
DAX1 inh-2 = DAX1 (NR0B1) inhibitors, primary screen, cell-based, HEK293, Gal4-DAX1, luciferase luminescence. Nuclear receptor subfamily 0 group B member 1 (Homo sapiens), P51843. HEK293 Gal4-DAX1 luciferase reporter. inhibition, % at 6.75 µM. 340,000 tested, 0.99% active;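 active = inhibition above the mean over all tested compounds plus 3 SD, cut at about 4.2% in these data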;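 also: inhibition shows as a rise in luminescence from relieved DAX1 repression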
ssDAF12 agonist = S. stercoralis DAF-12 nuclear receptor activators, primary screen, cell-based, luminescence, HEK293, GRIP1 co-expression, lit1-tk-luc | Nuclear hormone receptor DAF-12 (Strongyloides stercoralis) | HEK293 ssDAF-12/GRIP1 lit1-tk-luc reporter; % of 3 µM dafachronic acid response | activation, % at 6.8 µM | 370,000 tested, 1% active;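 active = activation above the mean over all tested compounds plus 3 SD, cut at about 0.9% in these data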
hcDAF12 agonist = H. contortus DAF-12 nuclear receptor activators, primary screen, cell-based, luminescence, HEK293, lit1-tk-luc reporter; activation, % at 6.8 µM; 370,000 tested, 1.4% active; HEK293 hcDAF-12 lit1-tk-luc reporter; 0% DMSO, 100% Δ7-dafachronic acid;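 active = activation above the mean of all tested compounds plus 3 SD, cut at about 5.5% in these data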
hgDAF12 ag = H. glycines DAF-12 receptor agonists, confirmation, cell-based, luminescence, HEK293, GAL4-LBD fusion | shares compounds with hgDAF12 agonist | HEK293 GAL4-hgDAF12 luciferase reporter, agonist mode; percent of butyrate response | activation, % at 6.8 µM | 3,300 tested, 80% active;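 active = mean activation over triplicate wells above the hit cutoff derived from the earlier primary screen, cut at about 11% in these data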
LXRb DAF12 ctr = LXR agonists, Gal4 luciferase reporter, confirmation, counter-screen for hgDAF-12 agonist project, cell-based, luminescence, HEK293, H. glycines campaign; activation, % at 6.8 µM; 3,300 tested, under 10 active; shares compounds with hgDAF12 agonist; 24 h;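 active = mean activation of the triplicate above a set limit carried over from the primary screen, none filed active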
Target sequence (P55055 whole entry, looked up, the tested form may be a part): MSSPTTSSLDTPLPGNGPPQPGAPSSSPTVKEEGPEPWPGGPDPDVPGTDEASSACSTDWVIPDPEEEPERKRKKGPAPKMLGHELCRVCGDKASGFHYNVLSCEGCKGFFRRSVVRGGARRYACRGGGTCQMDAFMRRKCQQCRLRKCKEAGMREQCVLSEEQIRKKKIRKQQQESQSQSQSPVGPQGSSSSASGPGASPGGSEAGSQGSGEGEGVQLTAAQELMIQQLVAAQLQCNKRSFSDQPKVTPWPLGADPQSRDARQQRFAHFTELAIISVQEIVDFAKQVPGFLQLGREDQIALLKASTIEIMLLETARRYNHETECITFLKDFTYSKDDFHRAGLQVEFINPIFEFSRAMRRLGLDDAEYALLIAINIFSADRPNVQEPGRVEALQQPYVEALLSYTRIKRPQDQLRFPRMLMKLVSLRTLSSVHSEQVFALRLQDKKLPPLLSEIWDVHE
Numbers stand for hits. A selection: hits, their analogues and other compounds. The true share with any hit is near 4.1%.

For COc1ccc(C2=Nn3c(nnc3C3CCCCC3)SC2)cc1 the results were hgDAF12 agonist inactive, DAX1 inh-1 inactive, ssDAF12 agonist inactive and hcDAF12 agonist inactive.
CN(C)CC(=O)N[C@@H]1C[C@@H]2O[C@@H](CO)CC[C@@H]2O[C@@H]1CCc1ccc(C#Cc2ccccc2)cc1 was read as hgDAF12 agonist inactive, DAX1 inh-1 inactive, ssDAF12 agonist inactive and hcDAF12 agonist inactive.
Screening CCOC(=O)C1=C(C)NC(=O)NC1c1ccc(N(CC)CC)cc1 (centres undefined) returned hgDAF12 agonist inactive, DAX1 inh-1 inactive, DAX1 inh-2 inactive, ssDAF12 agonist inactive and hcDAF12 agonist inactive.
For Cc1cc(C(=O)Nc2ccc3c(c2)OCCO3)ccc1[N+](=O)[O-] the results were hgDAF12 agonist 18.2, DAX1 inh-1 inactive, DAX1 inh-2 inactive, ssDAF12 agonist inactive, hcDAF12 agonist inactive, hgDAF12 ag 12.1 and LXRb DAF12 ctr inactive.
`O=C(NCc1ccc(Cl)cc1)c1ccncc1` gave hgDAF12 agonist inactive, DAX1 inh-1 inactive, DAX1 inh-2 inactive, ssDAF12 agonist inactive and hcDAF12 agonist inactive.
COc1ccccc1CC(=O)NNS(=O)(=O)c1cccc([N+](=O)[O-])c1 was read as hgDAF12 agonist inactive, DAX1 inh-1 inactive, DAX1 inh-2 inactive, ssDAF12 agonist inactive and hcDAF12 agonist inactive.
Screening Cc1ccc(CONC(=O)c2ccccc2)cc1 returned hgDAF12 agonist 14.9, DAX1 inh-1 inactive, DAX1 inh-2 inactive, ssDAF12 agonist inactive, hcDAF12 agonist inactive, hgDAF12 ag 11.4 and LXRb DAF12 ctr inactive.
Screening CN=c1scc(-c2ccccc2F)n1/N=C(\C)c1cccnc1 returned hgDAF12 agonist 15.4, DAX1 inh-1 inactive, DAX1 inh-2 inactive, ssDAF12 agonist inactive, hcDAF12 agonist inactive, hgDAF12 ag 12.1 and LXRb DAF12 ctr inactive.
Screening COC(=O)C1=C(C)N(Cc2ccccc2C(F)(F)F)C(=NCc2cc(OC)c(OC)c(OC)c2)NC1c1ccc(Cl)cc1 (centres undefined) returned hgDAF12 agonist inactive, DAX1 inh-1 inactive, ssDAF12 agonist inactive and hcDAF12 agonist inactive.
Screening O=C(CCc1ccccc1)N[C@H]1[C@H](OC(=O)c2cnccn2)CCC[C@]12C(=O)N(Cc1ccccc1)c1ccccc12 returned hgDAF12 agonist inactive, DAX1 inh-1 inactive, ssDAF12 agonist inactive and hcDAF12 agonist inactive.
Screening Cc1ccc(CNC(=O)CCn2c(=O)oc3ccccc32)cc1 returned hgDAF12 agonist 13.3, DAX1 inh-1 inactive, DAX1 inh-2 inactive, ssDAF12 agonist inactive, hcDAF12 agonist inactive, hgDAF12 ag inactive and LXRb DAF12 ctr inactive.
Screening Nc1[nH]c(C(=O)c2ccccc2)c(-c2ccc(Cl)cc2)c1C(=O)NCCc1c[nH]c2ccccc12 returned hgDAF12 agonist inactive, DAX1 inh-1 inactive, ssDAF12 agonist inactive and hcDAF12 agonist inactive.
`CS(=O)(=O)NN1C(=O)c2ccccc2NC1c1ccccc1O` (centres undefined) gave hgDAF12 agonist inactive, DAX1 inh-1 inactive, DAX1 inh-2 inactive, ssDAF12 agonist inactive and hcDAF12 agonist inactive.
`Fc1ccc(-c2cnn3c(-c4ccncc4)ccnc23)cc1` gave hgDAF12 agonist 15.6, DAX1 inh-1 inactive, DAX1 inh-2 inactive, ssDAF12 agonist inactive, hcDAF12 agonist inactive, hgDAF12 ag 17.9 and LXRb DAF12 ctr inactive.
CCCCN(CC)CCNC(=O)c1cc2c(C)nc3ccccc3c2o1 was read as hgDAF12 agonist 17.4, DAX1 inh-1 inactive, DAX1 inh-2 inactive, ssDAF12 agonist inactive, hcDAF12 agonist inactive, hgDAF12 ag inactive and LXRb DAF12 ctr inactive.
`COc1cc(CCC(=O)OCC(=O)Nc2ccc(F)c(F)c2F)cc(OC)c1OC` gave hgDAF12 agonist inactive, DAX1 inh-1 inactive, DAX1 inh-2 inactive, ssDAF12 agonist inactive and hcDAF12 agonist inactive.
Screening COc1ccc(-c2cc(C(=O)NCc3ccccc3)no2)cc1OC returned hgDAF12 agonist 19.7, DAX1 inh-1 inactive, DAX1 inh-2 inactive, ssDAF12 agonist inactive, hcDAF12 agonist inactive, hgDAF12 ag inactive and LXRb DAF12 ctr inactive.
Screening O=C(Nc1ccc2c(c1)OCCO2)c1ccc(Cl)c(Cl)c1 returned hgDAF12 agonist 14.8, DAX1 inh-1 inactive, DAX1 inh-2 7.0, ssDAF12 agonist inactive, hcDAF12 agonist inactive, hgDAF12 ag 17.0 and LXRb DAF12 ctr inactive.
Screening Cc1ccc(C(=O)Nc2nc(-c3ccccn3)cs2)o1 returned hgDAF12 agonist inactive, DAX1 inh-1 inactive, DAX1 inh-2 inactive, ssDAF12 agonist inactive and hcDAF12 agonist inactive.
Screening CC(=O)Nc1cccc(-c2csc(N)n2)c1 returned hgDAF12 agonist inactive, DAX1 inh-1 inactive, DAX1 inh-2 inactive, ssDAF12 agonist inactive and hcDAF12 agonist inactive.
`CCCOc1cccc(C(=O)Nc2ccc3c(c2)OCCO3)c1` gave hgDAF12 agonist 18.6, DAX1 inh-1 inactive, DAX1 inh-2 inactive, ssDAF12 agonist inactive, hcDAF12 agonist 6.3, hgDAF12 ag 20.4 and LXRb DAF12 ctr inactive.
`Cc1nc(-c2ccccc2)cs1` gave hgDAF12 agonist inactive, DAX1 inh-1 inactive, DAX1 inh-2 inactive, ssDAF12 agonist inactive and hcDAF12 agonist inactive.
`COc1cccc(C(=O)Nc2nc(C)cs2)c1` gave hgDAF12 agonist 15, DAX1 inh-1 inactive, DAX1 inh-2 inactive, ssDAF12 agonist inactive, hcDAF12 agonist inactive, hgDAF12 ag 14 and LXRb DAF12 ctr inactive.
`COc1ccc(C(=O)Nc2cc(C)on2)c(OC)c1` gave hgDAF12 agonist 14.8, DAX1 inh-1 inactive, DAX1 inh-2 inactive, ssDAF12 agonist inactive, hcDAF12 agonist inactive, hgDAF12 ag 12.6 and LXRb DAF12 ctr inactive.
`CCOC(=O)c1sc(NC(=O)c2ccc(C)s2)cc1C` gave hgDAF12 agonist inactive, DAX1 inh-1 inactive, DAX1 inh-2 inactive, ssDAF12 agonist inactive and hcDAF12 agonist inactive.
`COc1cccc(C2(O)CC(C(F)(F)F)=NN2C(=O)c2ccccn2)c1` (centres undefined) gave hgDAF12 agonist inactive, DAX1 inh-1 inactive, DAX1 inh-2 inactive, ssDAF12 agonist inactive and hcDAF12 agonist inactive.
Cc1cc(NO)nc(-c2ccc(Br)cc2)n1 was read as hgDAF12 agonist 13, DAX1 inh-1 inactive, DAX1 inh-2 inactive, ssDAF12 agonist inactive, hcDAF12 agonist inactive, hgDAF12 ag 19 and LXRb DAF12 ctr inactive.

Screening results: PubChem, The Scripps Research Institute Molecular Screening Center
